# Reference: PubChem BioAssay (NCI)
# The panel holds about 79,000 compounds, 15% with a hit somewhere; the sample as a whole holds those more often. A number with no mark means an inactive call. No stated cut-off is given here; in the data, active means growth inhibition above about 70%; inactive means the rest.
# Assay: NCI Yeast Anticancer Drug Screen. Data for the mlh1 rad18 strain (AID 175)
# Details: S. cerevisiae mlh1 rad18 strain growth inhibition; at 50.0 µM; hits give high values
# Summary of the method: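 Vehicle-treated cultures served as the reference for growth inhibition in a yeast strain carrying DNA damage repair alterations exposed to each compound.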
row,Compound,growth inhibition
1,c1ccc(N2C3Sc4ncccc4C2Sc2ncccc23)cc1,7.85%
2,OC1(C(O)(c2ccc(-c3ccccc3)cc2)c2ccc(-c3ccccc3)cc2)CCCCC1,-0.5%
3,COc1cc(/C=C2\SC(=S)N(/C=C(/C#N)C(=O)c3ccc4ccccc4c3)C2=O)cc(OC)c1OC,31.4%
4,O=C1CCN2C(=O)CCN12,2.35%
5,CC(=O)Nc1c(C)ncn(-c2ccccc2)c1=O,-11.2%
6,CCNc1ncc2nc(CC(=O)OC)c(=O)n(CC)c2n1,-4.4%
7,CC(=O)OC1C(C(O)CO)OC2OC(C)(C)OC21 (stereo unspecified),-6.25%
8,CC(C)=CCC/C(C)=C/CC/C(C)=C/C1CCC(=O)C1(C)C (stereo unspecified),-8.35%
9,CCOc1ccccc1NC(=O)C(=O)C(c1ccccc1)S(=O)(=O)Cc1ccccc1 (stereo unspecified),-1.5%
10,Oc1ccc2ccccc2c1-c1c(OC(c2ccccc2)c2ccccc2)ccc2ccccc12,-13.1%
11,NC(N)=N/N=C(\c1nc2ccc([N+](=O)[O-])cc2[nH]c1=O)C(O)c1ccc([N+](=O)[O-])cc1 (stereo unspecified),1.85%
12,CCOC(=O)CC1C(C)C(C)NC(C)C1C (stereo unspecified),5.75%
13,O=C1CCCCC1N1CCCCC1 (stereo unspecified),0%
14,CN(C)C(=O)c1cccnc1,-2.35%
15,CC(CCC(=O)O)[C@H]1CCC2[C@@H]3C(=O)C[C@@H]4CC(O)CC[C@]4(C)C3CC[C@@]21C (stereo partly specified),23.1%
16,CCC(c1ccccc1)c1cc(C(C)(C)C)cc(C(C)(C)C)c1O (stereo unspecified),0.95%
